From the supplement of paper PMC4466140

Legend:
Assay in all cases: SPOT peptide array binding signal intensity (averaged, normalized) (arbitrary units (background-subtracted, floor 0; scale differs between SH3 domains)); higher = stronger binding of the SH3 domain to the peptide
AgAbp1 = biological target: AgAbp1
Method: (§1)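 GST-tagged SH3 domains from S. cerevisiae (Sc), A. gossypii (Ag), C. albicans (Ca) and S. pombe (Sp) were incubated at 10 ug/ml overnight at 4 C on cellulose SPOT membranes carrying 292 synthetic 15-mer peptides mined from the S. cerevisiae proteome (cysteines replaced by serines). Binding was detected with anti-GST antibody, HRP secondary and chemiluminescence, quantified with Genespotter, and reported as normalized spot intensities averaged over biological replicates.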

AgBbc1 = biological target: AgBbc1
Method: as §1

AgBem1-D1 = biological target: AgBem1-D1
Method: as §1

AgBzz1-D1 = biological target: AgBzz1-D1
Method: as §1

AgBzz1-D2 = biological target: AgBzz1-D2
Method: as §1

AgCyk3 = biological target: AgCyk3
Method: as §1

AgFus1 = biological target: AgFus1
Method: as §1

AgHof1 = biological target: AgHof1
Method: as §1

AgHse1 = biological target: AgHse1
Method: as §1

AgLsb1 = biological target: AgLsb1
Method: as §1

AgLsb4 = biological target: AgLsb4
Method: as §1

AgMyo5 = biological target: AgMyo5
Method: as §1

AgNbp2 = biological target: AgNbp2
Method: as §1

AgRvs167 = biological target: AgRvs167
Method: as §1

AgSho1 = biological target: AgSho1
Method: as §1

AgSla1-D1-D2 = biological target: AgSla1-D1-D2
Method: as §1

AgSla1-D3 = biological target: AgSla1-D3
Method: as §1

CaAbp1-D1 = biological target: CaAbp1-D1
Method: as §1

CaAbp1-D2 = biological target: CaAbp1-D2
Method: as §1

CaBbc1 = biological target: CaBbc1
Method: as §1

CaBem1-D1 = biological target: CaBem1-D1
Method: as §1

CaBzz1-D1 = biological target: CaBzz1-D1
Method: as §1

CaBzz1-D2 = biological target: CaBzz1-D2
Method: as §1

CaCyk3 = biological target: CaCyk3
Method: as §1

CaFus1 = biological target: CaFus1
Method: as §1

CaHof1 = biological target: CaHof1
Method: as §1

CaHse1 = biological target: CaHse1
Method: as §1

CaLsb1 = biological target: CaLsb1
Method: as §1

CaLsb4 = biological target: CaLsb4
Method: as §1

CaMyo5 = biological target: CaMyo5
Method: as §1

CaNbp2 = biological target: CaNbp2
Method: as §1

CaRvs167 = biological target: CaRvs167
Method: as §1

CaRvs167-3 = biological target: CaRvs167-3
Method: as §1

CaSho1 = biological target: CaSho1
Method: as §1

CaSla1-D1-D2 = biological target: CaSla1-D1-D2
Method: as §1

CaSla1-D3 = biological target: CaSla1-D3
Method: as §1

ScAbp1 = biological target: ScAbp1
Method: as §1

ScBbc1 = biological target: ScBbc1
Method: as §1

ScBem1-D1 = biological target: ScBem1-D1
Method: as §1

ScBzz1-D1 = biological target: ScBzz1-D1
Method: as §1

ScBzz1-D2 = biological target: ScBzz1-D2
Method: as §1

ScCyk3 = biological target: ScCyk3
Method: as §1

ScFus1 = biological target: ScFus1
Method: as §1

ScHof1 = biological target: ScHof1
Method: as §1

ScHse1 = biological target: ScHse1
Method: as §1

ScLsb1 = biological target: ScLsb1
Method: as §1

ScLsb2 = biological target: ScLsb2
Method: as §1

ScLsb3 = biological target: ScLsb3
Method: as §1

ScLsb4 = biological target: ScLsb4
Method: as §1

ScMyo3 = biological target: ScMyo3
Method: as §1

ScMyo5 = biological target: ScMyo5
Method: as §1

ScNbp2 = biological target: ScNbp2
Method: as §1

ScPex13 = biological target: ScPex13
Method: as §1

ScRvs167 = biological target: ScRvs167
Method: as §1

ScSho1 = biological target: ScSho1
Method: as §1

ScSla1-D1-D2 = biological target: ScSla1-D1-D2
Method: as §1

ScSla1-D3 = biological target: ScSla1-D3
Method: as §1

SpAbp1-D1 = biological target: SpAbp1-D1
Method: as §1

SpBbc1 = biological target: SpBbc1
Method: as §1

SpBzz1-D1 = biological target: SpBzz1-D1
Method: as §1

SpBzz1-D2 = biological target: SpBzz1-D2
Method: as §1

SpCyk3 = biological target: SpCyk3
Method: as §1

SpHof1 = biological target: SpHof1
Method: as §1

SpHof1-2 = biological target: SpHof1-2
Method: as §1

SpHof1-3 = biological target: SpHof1-3
Method: as §1

SpHse1 = biological target: SpHse1
Method: as §1

SpLsb1 = biological target: SpLsb1
Method: as §1

SpLsb4 = biological target: SpLsb4
Method: as §1

SpMyo1 = biological target: SpMyo1
Method: as §1

SpNbp2 = biological target: SpNbp2
Method: as §1

SpPex13 = biological target: SpPex13
Method: as §1

SpRvs167 = biological target: SpRvs167
Method: as §1

SpSla1-D1-D2 = biological target: SpSla1-D1-D2
Method: as §1

SpSla1-D3 = biological target: SpSla1-D3
Method: as §1

B1: unnamed (peptide)
chain: QRIRKIPGIPLMSVG
- SPOT peptide array binding signal intensity (AgAbp1): 26
- SPOT peptide array binding signal intensity (AgBbc1): 184
- SPOT peptide array binding signal intensity (AgBem1-D1): 63.5
- SPOT peptide array binding signal intensity (AgBzz1-D1): 19.5
- SPOT peptide array binding signal intensity (AgBzz1-D2): 34
- SPOT peptide array binding signal intensity (AgCyk3): 1
- SPOT peptide array binding signal intensity (AgFus1): 296
- SPOT peptide array binding signal intensity (AgHof1): 29.2
- SPOT peptide array binding signal intensity (AgHse1): 194
- SPOT peptide array binding signal intensity (AgLsb1): 13.8
- SPOT peptide array binding signal intensity (AgLsb4): 258
- SPOT peptide array binding signal intensity (AgMyo5): ≤ 0
- SPOT peptide array binding signal intensity (AgNbp2): 486
- SPOT peptide array binding signal intensity (AgRvs167): 54.8
- SPOT peptide array binding signal intensity (AgSho1): 104
- SPOT peptide array binding signal intensity (AgSla1-D1-D2): 40.5
- SPOT peptide array binding signal intensity (AgSla1-D3): 11.5
- SPOT peptide array binding signal intensity (CaAbp1-D1): 253
- SPOT peptide array binding signal intensity (CaAbp1-D2): 358
- SPOT peptide array binding signal intensity (CaBbc1): 226
- SPOT peptide array binding signal intensity (CaBem1-D1): 34.5
- SPOT peptide array binding signal intensity (CaBzz1-D1): 162
- SPOT peptide array binding signal intensity (CaBzz1-D2): 106
- SPOT peptide array binding signal intensity (CaCyk3): 49.5
- SPOT peptide array binding signal intensity (CaFus1): 707
- SPOT peptide array binding signal intensity (CaHof1): 0.25
- SPOT peptide array binding signal intensity (CaHse1): 94.2
- SPOT peptide array binding signal intensity (CaLsb1): 1.25
- SPOT peptide array binding signal intensity (CaLsb4): 2460
- SPOT peptide array binding signal intensity (CaMyo5): 1.5
- SPOT peptide array binding signal intensity (CaNbp2): 549
- SPOT peptide array binding signal intensity (CaRvs167): 296
- SPOT peptide array binding signal intensity (CaRvs167-3): 6.5
- SPOT peptide array binding signal intensity (CaSho1): 303
- SPOT peptide array binding signal intensity (CaSla1-D1-D2): 817
- SPOT peptide array binding signal intensity (CaSla1-D3): 38.5
- SPOT peptide array binding signal intensity (ScAbp1): 99
- SPOT peptide array binding signal intensity (ScBbc1): 32.5
- SPOT peptide array binding signal intensity (ScBem1-D1): 13.5
- SPOT peptide array binding signal intensity (ScBzz1-D1): 2
- SPOT peptide array binding signal intensity (ScBzz1-D2): 25
- SPOT peptide array binding signal intensity (ScCyk3): 7
- SPOT peptide array binding signal intensity (ScFus1): 284
- SPOT peptide array binding signal intensity (ScHof1): 2
- SPOT peptide array binding signal intensity (ScHse1): 553
- SPOT peptide array binding signal intensity (ScLsb1): 9.25
- SPOT peptide array binding signal intensity (ScLsb2): 13
- SPOT peptide array binding signal intensity (ScLsb3): 3970
- SPOT peptide array binding signal intensity (ScLsb4): 349
- SPOT peptide array binding signal intensity (ScMyo3): ≤ 0
- SPOT peptide array binding signal intensity (ScMyo5): ≤ 0
- SPOT peptide array binding signal intensity (ScNbp2): 672
- SPOT peptide array binding signal intensity (ScPex13): 408
- SPOT peptide array binding signal intensity (ScRvs167): 1160
- SPOT peptide array binding signal intensity (ScSho1): 1280
- SPOT peptide array binding signal intensity (ScSla1-D1-D2): 1610
- SPOT peptide array binding signal intensity (ScSla1-D3): 64
- SPOT peptide array binding signal intensity (SpAbp1-D1): 116
- SPOT peptide array binding signal intensity (SpBbc1): 9.25
- SPOT peptide array binding signal intensity (SpBzz1-D1): 176
- SPOT peptide array binding signal intensity (SpBzz1-D2): 5.75
- SPOT peptide array binding signal intensity (SpCyk3): 5
- SPOT peptide array binding signal intensity (SpHof1): 140
- SPOT peptide array binding signal intensity (SpHof1-2): 51.5
- SPOT peptide array binding signal intensity (SpHof1-3): 440
- SPOT peptide array binding signal intensity (SpHse1): 242
- SPOT peptide array binding signal intensity (SpLsb1): 17
- SPOT peptide array binding signal intensity (SpLsb4): 3060
- SPOT peptide array binding signal intensity (SpMyo1): ≤ 0
- SPOT peptide array binding signal intensity (SpNbp2): 359
- SPOT peptide array binding signal intensity (SpPex13): 22
- SPOT peptide array binding signal intensity (SpRvs167): 1140
- SPOT peptide array binding signal intensity (SpSla1-D1-D2): 89.5
- SPOT peptide array binding signal intensity (SpSla1-D3): 27

B2: unnamed (peptide)
chain: RPPRPPPKPLHLRTE
- SPOT peptide array binding signal intensity (SpBzz1-D2): 43
- SPOT peptide array binding signal intensity (SpCyk3): ≤ 0
- SPOT peptide array binding signal intensity (SpHof1): 65
- SPOT peptide array binding signal intensity (SpHof1-2): 15.5
- SPOT peptide array binding signal intensity (SpHof1-3): 237
- SPOT peptide array binding signal intensity (SpHse1): 216
- SPOT peptide array binding signal intensity (SpLsb1): 582
- SPOT peptide array binding signal intensity (SpLsb4): 1950
- SPOT peptide array binding signal intensity (SpMyo1): 318
- SPOT peptide array binding signal intensity (SpNbp2): 22
- SPOT peptide array binding signal intensity (SpPex13): 17
- SPOT peptide array binding signal intensity (SpRvs167): 865
- SPOT peptide array binding signal intensity (SpSla1-D1-D2): 13.5
- SPOT peptide array binding signal intensity (SpSla1-D3): 4
